# In the library only some 27% were active in any assay of this set; here they are far more common.
# CYP2C19 activ: activators of human cytochrome P450 2C19; P33261; 96,000 tested, under 10 active; recombinant CYP2C19, luciferin-H EGE luminescence; active compounds read high; 0 = fully inhibited enzyme, 1 = untreated enzyme; activation factor at 5 µM;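 active = activation factor of at least 2 at 5 µM in the primary screen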;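 note: 0 = wells with 2.5 mM tranylcypromine and 1 = vehicle-only wells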
# Target sequence (P33261 whole entry, looked up): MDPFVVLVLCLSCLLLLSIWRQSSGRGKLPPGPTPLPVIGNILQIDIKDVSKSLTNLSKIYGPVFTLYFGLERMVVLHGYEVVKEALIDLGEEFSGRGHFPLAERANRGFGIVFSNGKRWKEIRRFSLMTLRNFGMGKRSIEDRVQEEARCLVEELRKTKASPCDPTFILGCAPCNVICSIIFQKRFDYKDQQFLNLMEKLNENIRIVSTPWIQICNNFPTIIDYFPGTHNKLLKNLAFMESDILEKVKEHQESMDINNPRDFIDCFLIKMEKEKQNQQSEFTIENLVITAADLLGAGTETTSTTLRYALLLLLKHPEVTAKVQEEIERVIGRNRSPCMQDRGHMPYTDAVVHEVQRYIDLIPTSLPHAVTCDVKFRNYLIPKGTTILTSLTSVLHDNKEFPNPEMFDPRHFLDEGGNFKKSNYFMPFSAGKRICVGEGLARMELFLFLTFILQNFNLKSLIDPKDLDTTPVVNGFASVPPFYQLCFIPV
# CYP2C9 inh: blocks human cytochrome P450 2C9. P11712. CYP2C9 Supersomes, luciferin-H conversion, luminescence. inhibition, % at 5 µM. 20% of 96,000 active. AID 777;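 active = blocking of liver enzyme CYP2C9 beyond about 50% at 5 µM, limit read from the data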
# CYP2C19 inhib: inhibitors of human CYP2C19; CYP2C19 Supersomes, luciferin-H EGE luminescence, 30 min; 21% of 96,000 active; inhibition, % at 5 µM; AID 778; P33261;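 active = CYP2C19 inhibition above a set limit at 5 µM in the primary screen, cut at about 50% in these data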;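 note: plate controls were negative control wells for no effect and 2.5 mM tranylcypromine positive control for full effect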
# EphB4 antag: antagonists of human EphB4-ephrin-B2 interaction; P54760; EphB4 LBD / TNYL-RAW-Alexa532 peptide, fluorescence polarization; inhibition, % at 7 µM; 0.15% of 97,000 active;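 active = inhibition above the screen-wide mean inhibition plus 3 SD, cut at about 15% in these data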;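 note: 0% = DMSO wells and 100% = excess unlabeled TNYL-RAW peptide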
# CYP2C9 act: activators of human CYP2C9. AID 1024. activation factor at 5 µM. 1.4% of 96,000 active. P11712. recombinant CYP2C9, luciferin-H conversion, luminescence; active compounds read high; factor 1 = untreated enzyme, 0 = blocked;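 active = activation factor of 2 or more for CYP2C9 at a 5 µM dose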;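 note: 0 = sulfaphenazole-blocked wells and 1 = vehicle-only wells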
# * marks the source's active call; other numbers are inactive results; / = no result given.
SMILES,CYP2C19 activ,CYP2C9 inh,CYP2C19 inhib,EphB4 antag,CYP2C9 act
Cc1cccc2cc(CN(Cc3nnnn3Cc3ccco3)C3CCCC3)c3nnnn3c12,0.1,93.8*,92.3*,-7.2,0.1
CCc1nnc(NC(=O)C2CCC2)s1,1.1,-4.8,-5.1,4.2,1
S=C(c1ccccc1)N(c1ccccc1)c1ccccc1,0.1,30.6,93.9*,4.2,0.7
CCC1(C)Cc2c(sc3nnn(CC(=O)Nc4ccc(C)cc4)c(=O)c23)CO1 (stereo not drawn),0.6,41.9,43.7,-1.7,0.6
COC(=O)c1cc(-c2cccc(OC)c2)on1,1,10.1,-2.8,-0.4,0.9
CCOC(=O)C1=C(C)N(C)C(=O)NC1c1c(C)nn(-c2ccc(C)cc2)c1Cl (stereo not drawn),0.2,74.2*,83.4*,-1.1,0.3
C=CCSc1nc(N)c(C#N)c(-c2ccc(C)cc2)c1C#N,0.6,63.4*,43.3,2.8,0.4
O=C(Nc1nnc(-c2ccccc2)o1)Nc1ccccc1Cl,0.4,34.4,56.5*,/,0.7
Cn1nc(-c2ccc(Cl)cc2)c2cc(C(=O)N3CCOCC3)sc21,0.7,17.3,34.3,1.3,0.8
Cn1c(=O)c2c(nc(NCc3ccc4c(c3)OCO4)n2Cc2ccccc2)n(C)c1=O,0.4,65.3*,56.4*,1.5,0.3
CSc1ccc(CNc2ccc(C)c(C)c2)cc1,0,0.0,98.3*,-0.7,1
N#Cc1nc(-c2cccs2)oc1NCc1ccc2c(c1)OCO2,0.5,93.8*,54.2*,5.7,0.1
Cc1cc(C)c2ccc(C(=O)O)nc2c1O,1.1,-12.5,-13.3,-5.5,1.1
NNC(=O)CCS(=O)(=O)c1ccc2ccccc2c1,/,/,/,-3.1,/
COc1ccc2c(c1)c(=O)oc1c(C)c(OCC(=O)N3CCc4ccccc4C3)ccc12,0.6,62.5*,36.7,4.1,0.4
Cn1nc(-c2ccccc2F)c2cc(C(=O)N3CCN(C(=O)c4ccco4)CC3)sc21,/,/,/,-1.0,/
CC(C)C(=O)NCCc1nc2ccccc2n1CCCOc1ccc(Cl)cc1,0.2,77.1*,77.2*,-0.5,0.2
N#Cc1c(NC(=O)CSc2nnnn2C2CCCCC2)sc2c1CCCC2,0.6,66.6*,43.1,9.0,0.3
CCOC(=O)c1ccc(NC2c3ncccc3C(=O)N2Cc2ccc(F)cc2)cc1 (stereo not drawn),0.6,69.9*,41.0,-5.8,0.3
C=CCSc1nnc(-c2cc3c(-c4ccccc4)nn(C)c3s2)n1C,0.5,33.1,54.8*,1.4,0.7
COc1cc2c3c(c1)C1(C(=O)N3C(C)(C)C=C2C)C(C#N)=C(N)Oc2cc(O)ccc21 (stereo not drawn),0.5,88.7*,51.2*,-11.4,0.1
CCOC(=O)C1CCCN(C(=O)c2sc3nc(-c4ccccc4)cn3c2C)C1 (stereo not drawn),0.4,56.0*,59.1*,0.5,0.4
Cc1sc2ncnc(Sc3nnnn3-c3ccccc3)c2c1C,0.4,22.6,56.1*,-3.0,0.8
COc1ccc(OC)c(NS(=O)(=O)Cc2ccccc2)c1,0.1,-36.5,94.2*,-5.4,1.4
COC(=O)c1ccccc1NC(=O)CN1CCC(n2nnc3cc(C(F)(F)F)ccc32)CC1,0.3,82.3*,69.5*,-0.5,0.2
SMILES,CYP2C19 activ,CYP2C9 inh,CYP2C19 inhib,EphB4 antag,CYP2C9 act
CN1CCN(CC(=O)O)CC1,0.9,54.5*,8.5,-0.1,0.5
CN=C1SC(CC(=O)Nc2ccc(C(C)=O)cc2)C(=O)N1C (stereo not drawn),/,/,/,-0.1,/
COCCCN1C(=O)C(O)=C(C(=O)c2ccco2)C1c1cccc(Br)c1 (stereo not drawn),1.1,16.9,-12.4,5.1,0.8
COc1cc(S(=O)(=O)N(C)C)ccc1Br,0.8,-205.7,20.8,-2.2,3.1*
Cc1ccccc1N/C(=C(/C(Cl)=C(Cl)Cl)[N+](=O)[O-])n1nnc2ccccc21,1,35.0,1.1,0.0,0.7
COC(=O)c1sc2ncccc2c1OCc1cccc(Cl)c1,1,2.1,-2.5,0.4,1
Clc1cccc(Cl)c1Cn1cnc(=NCc2ccco2)c2[nH]cnc21,0.7,76.7*,30.4,-4.4,0.2
CCSc1nnc(NC(=O)CC)s1,1,0.3,1.1,1.9,1
O=C(NCc1ccccc1)C1CC2CCCC(C1)C2=O (stereo not drawn),1,-7.9,-4.1,-7.5,1.1
COc1ccccc1C(=O)Nc1nc2ccc(S(C)(=O)=O)cc2s1,/,/,/,0.4,/
CN1CCN(C(c2cccc(C(F)(F)F)c2)c2nnnn2Cc2ccccc2)CC1 (stereo not drawn),0.5,42.9,51.8*,/,0.6
CCC(=O)Nc1cc2nn(-c3ccc(OC)cc3)nc2cc1C,0.9,9.4,7.0,/,0.9
Cc1cc(C)nc(SCC(=O)Nc2ncc3c(n2)CC(C)(C)CC3=O)n1,1.1,-39.9,-9.3,9.0,1.4
O=C(CN1CCCCC1)Nc1nnc(-c2ccccc2)s1,0.9,-28.1,5.3,5.5,1.3
COc1ccc(S(=O)(=O)n2ccc(-c3ccc(OCCN(C)c4ccccn4)cc3)n2)cc1,0.7,57.2*,25.7,8.4,0.4
CCc1nc(C)cc(N)c1OCc1ccccc1,1,1.2,4.4,1.7,1
NC(=O)CSc1ncc(-c2ccccc2)[nH]1,1.3,-17.3,-27.1,0.6,1.2
COc1ccccc1OCc1nc(Cc2ccc(Cl)cc2)no1,0.1,-33.1,93.6*,-2.6,1.3
Cc1ccc(-c2nc3ccccc3[nH]2)s1,0.6,32.6,39.5,-7.3,0.7
Clc1ccc(-c2nn3c(-c4cccc(Cl)c4)nnc3s2)cc1,0.4,23.8,60.5*,/,0.8
Cn1nc(C(=O)NCc2ccccc2)c2ccccc2c1=O,0.4,24.0,58.5*,-3.5,0.8
CCOC(=O)N1CCN(C2CC(=O)N(c3ccc(Cl)c(Cl)c3)C2=O)CC1 (stereo not drawn),/,/,/,4.2,/
Cc1cc(=O)c2ccccc2[nH]1,1.1,-59.4,-14.1,-2.2,1.6
O=C1C(Cl)=C(N2CCCCCC2)C(=O)N1c1ccccc1,0.7,18.0,29.0,5.3,0.8
COc1ccc(C2C(C(=O)NCc3ccccn3)c3cc(OC)c(OC)cc3C(=O)N2C)cc1 (stereo not drawn),0.9,10.9,6.5,/,0.9
CC(C)(C)NC(=O)c1cccc(NC(=O)c2ccc(NC(=O)c3ccco3)cc2)c1,0.3,96.8*,73.8*,1.6,0
O=C(CCN1C(=O)/C(=C\c2ccccc2Cl)SC1=S)N1CCN(c2ccccc2)CC1,0.7,14.7,26.1,-4.7,0.9
N#CCSc1nnc(CNc2cccc(Cl)c2)o1,0.8,-43.2,16.0,7.1,1.4
c1ccc(CNn2c(N3CCOCC3)nc3ccccc32)cc1,0.3,5.2,69.5*,10.2,0.9
COc1ccccc1CNC(=O)C/C(C)=N/NC(=O)Cc1ccccc1,0.8,-8.0,18.8,0.0,1.1
